# Experimental data as given in PMC11006913.
# Where a chain is given by its changes, count along the chain named.
# Legend:
# Assay in all cases: PBM; 200 nM protein, PBS
# Settings in all cases: dsDNA, one strand shown
# [1] = target: T1, SIX6 (Homo sapiens, UniProt O95475 114-200, L167I)
# T1 sequence: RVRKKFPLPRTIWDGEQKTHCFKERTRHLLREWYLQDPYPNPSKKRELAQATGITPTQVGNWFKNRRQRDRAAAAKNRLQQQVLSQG
# [2] = target: T2, SIX6 (Homo sapiens, UniProt O95475 114-200, L143V)
# T2 sequence: T1 sequence with L30V, I54L
# [3] = target: T3, SIX6 (Homo sapiens, UniProt O95475 114-200, H141N)
# T3 sequence: T1 sequence with H28N, I54L
# [4] = target: T4, SIX6 (Homo sapiens, UniProt O95475 114-200, T165P)
# T4 sequence: T1 sequence with T52P, I54L
# [5] = target: T5, SIX6 (Homo sapiens, UniProt O95475 114-200, L167M)
# T5 sequence: T1 sequence with I54M
# [6] = target: T6, SIX6 (Homo sapiens, UniProt O95475 114-200, L143M)
# T6 sequence: T1 sequence with L30M, I54L
# [7] = target: T7, SIX6 (Homo sapiens, UniProt O95475 114-200, L143I)
# T7 sequence: T1 sequence with L30I, I54L
# [8] = target: T8, SIX6 (Homo sapiens, UniProt O95475 114-200, T165G)
# T8 sequence: T1 sequence with T52G, I54L
# [9] = target: T9, SIX6 (Homo sapiens, UniProt O95475 114-200, T139Q)
# T9 sequence: T1 sequence with T26Q, I54L
# [10] = target: T10, SIX6 (Homo sapiens, UniProt O95475 114-200, T165A)
# T10 sequence: T1 sequence with T52A, I54L
# [11] = target: T11, SIX6 (Homo sapiens, UniProt O95475 114-200, L167V)
# T11 sequence: T1 sequence with I54V
# [12] = target: T12, SIX6 (Homo sapiens, UniProt O95475 114-200)
# T12 sequence: T1 sequence with I54L
# [13] = target: T13, SIX6 (Homo sapiens, UniProt O95475 114-200, T165I)
# T13 sequence: T1 sequence with T52I, I54L
Sequence,binding signal [1],binding signal [2],binding signal [3],binding signal [4],binding signal [5],binding signal [6],binding signal [7],binding signal [8],binding signal [9],binding signal [10],binding signal [11],binding signal [12],binding signal [13]
GATCCAGA,"10.5 upbm affinity estimate (log intensity, higher = more binding, comparable within an allelic series)","10 upbm affinity estimate (log intensity, higher = more binding, comparable within an allelic series)","10.4 upbm affinity estimate (log intensity, higher = more binding, comparable within an allelic series)","9.57 upbm affinity estimate (log intensity, higher = more binding, comparable within an allelic series)","10.1 upbm affinity estimate (log intensity, higher = more binding, comparable within an allelic series)","10.3 upbm affinity estimate (log intensity, higher = more binding, comparable within an allelic series)","10.1 upbm affinity estimate (log intensity, higher = more binding, comparable within an allelic series)","10.4 upbm affinity estimate (log intensity, higher = more binding, comparable within an allelic series)","10.6 upbm affinity estimate (log intensity, higher = more binding, comparable within an allelic series)","10.4 upbm affinity estimate (log intensity, higher = more binding, comparable within an allelic series)","10.3 upbm affinity estimate (log intensity, higher = more binding, comparable within an allelic series)","10.5 upbm affinity estimate (log intensity, higher = more binding, comparable within an allelic series)","10.3 upbm affinity estimate (log intensity, higher = more binding, comparable within an allelic series)"
GGCCGCCA,"8.71 upbm affinity estimate (log intensity, higher = more binding, comparable within an allelic series)","8.68 upbm affinity estimate (log intensity, higher = more binding, comparable within an allelic series)","8.73 upbm affinity estimate (log intensity, higher = more binding, comparable within an allelic series)","8.9 upbm affinity estimate (log intensity, higher = more binding, comparable within an allelic series)","8.74 upbm affinity estimate (log intensity, higher = more binding, comparable within an allelic series)","8.71 upbm affinity estimate (log intensity, higher = more binding, comparable within an allelic series)","8.7 upbm affinity estimate (log intensity, higher = more binding, comparable within an allelic series)","8.66 upbm affinity estimate (log intensity, higher = more binding, comparable within an allelic series)","8.63 upbm affinity estimate (log intensity, higher = more binding, comparable within an allelic series)","8.66 upbm affinity estimate (log intensity, higher = more binding, comparable within an allelic series)","8.8 upbm affinity estimate (log intensity, higher = more binding, comparable within an allelic series)","8.68 upbm affinity estimate (log intensity, higher = more binding, comparable within an allelic series)","8.7 upbm affinity estimate (log intensity, higher = more binding, comparable within an allelic series)"
CAGTATCA,"11.2 upbm affinity estimate (log intensity, higher = more binding, comparable within an allelic series)","10.2 upbm affinity estimate (log intensity, higher = more binding, comparable within an allelic series)","11.1 upbm affinity estimate (log intensity, higher = more binding, comparable within an allelic series)","9.69 upbm affinity estimate (log intensity, higher = more binding, comparable within an allelic series)","10.5 upbm affinity estimate (log intensity, higher = more binding, comparable within an allelic series)","10.7 upbm affinity estimate (log intensity, higher = more binding, comparable within an allelic series)","10.3 upbm affinity estimate (log intensity, higher = more binding, comparable within an allelic series)","11.2 upbm affinity estimate (log intensity, higher = more binding, comparable within an allelic series)","11 upbm affinity estimate (log intensity, higher = more binding, comparable within an allelic series)","11.1 upbm affinity estimate (log intensity, higher = more binding, comparable within an allelic series)","10.9 upbm affinity estimate (log intensity, higher = more binding, comparable within an allelic series)","10.9 upbm affinity estimate (log intensity, higher = more binding, comparable within an allelic series)","10.9 upbm affinity estimate (log intensity, higher = more binding, comparable within an allelic series)"
GATATACC,"11.1 upbm affinity estimate (log intensity, higher = more binding, comparable within an allelic series)","10.4 upbm affinity estimate (log intensity, higher = more binding, comparable within an allelic series)","11.2 upbm affinity estimate (log intensity, higher = more binding, comparable within an allelic series)","9.81 upbm affinity estimate (log intensity, higher = more binding, comparable within an allelic series)","10.9 upbm affinity estimate (log intensity, higher = more binding, comparable within an allelic series)","11 upbm affinity estimate (log intensity, higher = more binding, comparable within an allelic series)","10.5 upbm affinity estimate (log intensity, higher = more binding, comparable within an allelic series)","11.1 upbm affinity estimate (log intensity, higher = more binding, comparable within an allelic series)","11.2 upbm affinity estimate (log intensity, higher = more binding, comparable within an allelic series)","11.1 upbm affinity estimate (log intensity, higher = more binding, comparable within an allelic series)","10.9 upbm affinity estimate (log intensity, higher = more binding, comparable within an allelic series)","11 upbm affinity estimate (log intensity, higher = more binding, comparable within an allelic series)","11.1 upbm affinity estimate (log intensity, higher = more binding, comparable within an allelic series)"
AGATAGGG,"10.1 upbm affinity estimate (log intensity, higher = more binding, comparable within an allelic series)","9.56 upbm affinity estimate (log intensity, higher = more binding, comparable within an allelic series)","10.1 upbm affinity estimate (log intensity, higher = more binding, comparable within an allelic series)","9.33 upbm affinity estimate (log intensity, higher = more binding, comparable within an allelic series)",–,–,"9.71 upbm affinity estimate (log intensity, higher = more binding, comparable within an allelic series)","10.3 upbm affinity estimate (log intensity, higher = more binding, comparable within an allelic series)","10.4 upbm affinity estimate (log intensity, higher = more binding, comparable within an allelic series)","10.1 upbm affinity estimate (log intensity, higher = more binding, comparable within an allelic series)",–,"10 upbm affinity estimate (log intensity, higher = more binding, comparable within an allelic series)",–
GCCCGGAA,"9.01 upbm affinity estimate (log intensity, higher = more binding, comparable within an allelic series)","8.91 upbm affinity estimate (log intensity, higher = more binding, comparable within an allelic series)","8.98 upbm affinity estimate (log intensity, higher = more binding, comparable within an allelic series)","8.9 upbm affinity estimate (log intensity, higher = more binding, comparable within an allelic series)","8.95 upbm affinity estimate (log intensity, higher = more binding, comparable within an allelic series)","9.01 upbm affinity estimate (log intensity, higher = more binding, comparable within an allelic series)","9 upbm affinity estimate (log intensity, higher = more binding, comparable within an allelic series)","9.03 upbm affinity estimate (log intensity, higher = more binding, comparable within an allelic series)","9.07 upbm affinity estimate (log intensity, higher = more binding, comparable within an allelic series)","8.96 upbm affinity estimate (log intensity, higher = more binding, comparable within an allelic series)","8.95 upbm affinity estimate (log intensity, higher = more binding, comparable within an allelic series)","8.97 upbm affinity estimate (log intensity, higher = more binding, comparable within an allelic series)","8.98 upbm affinity estimate (log intensity, higher = more binding, comparable within an allelic series)"
GTATCAAA,"11.4 upbm affinity estimate (log intensity, higher = more binding, comparable within an allelic series)","10.5 upbm affinity estimate (log intensity, higher = more binding, comparable within an allelic series)","11.4 upbm affinity estimate (log intensity, higher = more binding, comparable within an allelic series)","9.91 upbm affinity estimate (log intensity, higher = more binding, comparable within an allelic series)","10.8 upbm affinity estimate (log intensity, higher = more binding, comparable within an allelic series)","11.2 upbm affinity estimate (log intensity, higher = more binding, comparable within an allelic series)","10.4 upbm affinity estimate (log intensity, higher = more binding, comparable within an allelic series)","11.3 upbm affinity estimate (log intensity, higher = more binding, comparable within an allelic series)","11.2 upbm affinity estimate (log intensity, higher = more binding, comparable within an allelic series)","11.4 upbm affinity estimate (log intensity, higher = more binding, comparable within an allelic series)","11.2 upbm affinity estimate (log intensity, higher = more binding, comparable within an allelic series)","11.2 upbm affinity estimate (log intensity, higher = more binding, comparable within an allelic series)","11.2 upbm affinity estimate (log intensity, higher = more binding, comparable within an allelic series)"
TGATATCA,"11.6 upbm affinity estimate (log intensity, higher = more binding, comparable within an allelic series)","10.5 upbm affinity estimate (log intensity, higher = more binding, comparable within an allelic series)","11.6 upbm affinity estimate (log intensity, higher = more binding, comparable within an allelic series)","9.86 upbm affinity estimate (log intensity, higher = more binding, comparable within an allelic series)","11 upbm affinity estimate (log intensity, higher = more binding, comparable within an allelic series)","11.4 upbm affinity estimate (log intensity, higher = more binding, comparable within an allelic series)","10.5 upbm affinity estimate (log intensity, higher = more binding, comparable within an allelic series)","11.6 upbm affinity estimate (log intensity, higher = more binding, comparable within an allelic series)","11.6 upbm affinity estimate (log intensity, higher = more binding, comparable within an allelic series)","11.6 upbm affinity estimate (log intensity, higher = more binding, comparable within an allelic series)","11.6 upbm affinity estimate (log intensity, higher = more binding, comparable within an allelic series)","11.3 upbm affinity estimate (log intensity, higher = more binding, comparable within an allelic series)","11.4 upbm affinity estimate (log intensity, higher = more binding, comparable within an allelic series)"
AGGGTATC,"11.2 upbm affinity estimate (log intensity, higher = more binding, comparable within an allelic series)","10.2 upbm affinity estimate (log intensity, higher = more binding, comparable within an allelic series)","11.2 upbm affinity estimate (log intensity, higher = more binding, comparable within an allelic series)","9.36 upbm affinity estimate (log intensity, higher = more binding, comparable within an allelic series)","10.7 upbm affinity estimate (log intensity, higher = more binding, comparable within an allelic series)","11 upbm affinity estimate (log intensity, higher = more binding, comparable within an allelic series)","10.4 upbm affinity estimate (log intensity, higher = more binding, comparable within an allelic series)","11.4 upbm affinity estimate (log intensity, higher = more binding, comparable within an allelic series)","11.4 upbm affinity estimate (log intensity, higher = more binding, comparable within an allelic series)","11.1 upbm affinity estimate (log intensity, higher = more binding, comparable within an allelic series)","10.9 upbm affinity estimate (log intensity, higher = more binding, comparable within an allelic series)","11.1 upbm affinity estimate (log intensity, higher = more binding, comparable within an allelic series)","11 upbm affinity estimate (log intensity, higher = more binding, comparable within an allelic series)"
AGGTATCA,"11.7 upbm affinity estimate (log intensity, higher = more binding, comparable within an allelic series)","10.6 upbm affinity estimate (log intensity, higher = more binding, comparable within an allelic series)","11.8 upbm affinity estimate (log intensity, higher = more binding, comparable within an allelic series)","9.9 upbm affinity estimate (log intensity, higher = more binding, comparable within an allelic series)","11 upbm affinity estimate (log intensity, higher = more binding, comparable within an allelic series)","11.4 upbm affinity estimate (log intensity, higher = more binding, comparable within an allelic series)","10.7 upbm affinity estimate (log intensity, higher = more binding, comparable within an allelic series)","11.8 upbm affinity estimate (log intensity, higher = more binding, comparable within an allelic series)","11.6 upbm affinity estimate (log intensity, higher = more binding, comparable within an allelic series)","11.7 upbm affinity estimate (log intensity, higher = more binding, comparable within an allelic series)","11.5 upbm affinity estimate (log intensity, higher = more binding, comparable within an allelic series)","11.4 upbm affinity estimate (log intensity, higher = more binding, comparable within an allelic series)","11.5 upbm affinity estimate (log intensity, higher = more binding, comparable within an allelic series)"
GATATCAC,"11.4 upbm affinity estimate (log intensity, higher = more binding, comparable within an allelic series)","10.3 upbm affinity estimate (log intensity, higher = more binding, comparable within an allelic series)","11.4 upbm affinity estimate (log intensity, higher = more binding, comparable within an allelic series)","9.67 upbm affinity estimate (log intensity, higher = more binding, comparable within an allelic series)","10.7 upbm affinity estimate (log intensity, higher = more binding, comparable within an allelic series)","11.1 upbm affinity estimate (log intensity, higher = more binding, comparable within an allelic series)","10.3 upbm affinity estimate (log intensity, higher = more binding, comparable within an allelic series)","11.4 upbm affinity estimate (log intensity, higher = more binding, comparable within an allelic series)","11.2 upbm affinity estimate (log intensity, higher = more binding, comparable within an allelic series)","11.2 upbm affinity estimate (log intensity, higher = more binding, comparable within an allelic series)","11.1 upbm affinity estimate (log intensity, higher = more binding, comparable within an allelic series)","11.1 upbm affinity estimate (log intensity, higher = more binding, comparable within an allelic series)","11.1 upbm affinity estimate (log intensity, higher = more binding, comparable within an allelic series)"
